Results on eleven compounds are retold here after PubChem BioAssay (NCATS).

The structures appear in SMILES notation. Results filed as inconclusive are left out. Activity calls are given as the source filed them. Calls come from the whole dose curve; as a rule, active = well fitted curve in the direction sought with a large enough effect; inconclusive = small, poorly fitted or top-dose-only effect, or another doubt; inactive = no such curve, though single readings can be large; an effect the other way counts as inactive or inconclusive.

The target of assay [1] is Phospholipid hydroperoxide glutathione peroxidase GPX4 (Homo sapiens) (UniProt P36969). The assay is described as follows: Primary qHTS Assay for Inhibitors of Recombinant Selenoprotein Glutathione Peroxidase 4 (GPX4) (AID 1845192). For activity change, negative = inhibition: % is set by controls: 0 for no effect and ±100 for the full control effect. Note: nearly all actives have a fitted effect of over 65% in size. The settings on record: recombinant GPX4, GR-coupled NADPH fluorescence, 15 min; series mostly up to 27.8 µM. In outline:
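Steps: GPX4 plus compound, 30 min RT; add GR/GSH/NADPH master mix; start with cumene hydroperoxide; read 340/450 nm fluorescence at 0 and 15 min. Finals were 200 nM GPX4, 1 mM GSH, 0.5 mM CHP, 0.5 mM NADPH, 100 nM GR.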
For orientation: qHTS replaces the single test concentration by a dilution series.

Assay [2] can be described thus: Primary fluorescence-based thiol-reactive (MSTI) qHTS assay for identification of artifact compounds. (AID 1845221).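 Note: thiol-reactive compounds lower the probe fluorescence signal; nearly all actives have a fitted effect of over 65% in size.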 The settings on record: MSTI thiol-reactivity probe, 1 h; series mostly up to 53.8 µM. An outline of the steps: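 First, 4 uM MSTI in 2% DMSO/PBS pH 7.4 was dispensed; next, compounds were added; then plates sat 1 h at room temperature without light. Finally, emission at 598 nm was recorded.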

For assay [3], the system named is Nanoluciferase (engineered Oplophorus gracilirostris luciferase). Put plainly: Primary Nanoluciferase (NLuc) qHTS assay for identification of artifact compounds. (AID 1845222).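 For activity, negative = inhibition: 0% = DMSO and -100% = no enzyme.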 Note: potency is the fitted concentration of half-maximal effect. As to conditions: NLuc-conditioned medium, Nano-Glo luminescence, 5 min; series mostly up to 54.1 µM. In outline:
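Diluted conditioned medium from NLuc-expressing S16 cells treated with compounds for 15 min at room temperature, then Nano-Glo substrate added; luminescence read after 5 min. Percent inhibition versus no-enzyme and DMSO controls fitted to 4-parameter Hill equation.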

Assay [4] is described as follows: Primary redox qHTS assay for identification of artifact compounds. (AID 1845223).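 Note: 0% = DMSO and 100% = reference compound.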 As to conditions: Amplex Red/HRP redox cycling with DTT, fluorescence; series mostly up to 53.8 µM. An outline of the steps: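 Redox-cycling detection via DTT (250 uM final) oxidation coupled to Amplex Red (25 uM)/HRP (250 mU/mL) in HBSS. 15 min preincubation plus 30 min after DTT, room temperature. Ex/Em 525/598 nm; 4-parameter Hill fit against DMSO and 10 uM DA3003.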

Assay [5] deals with Luciferin 4-monooxygenase (Photinus pyralis) (UniProt P08659). Put plainly: Primary firefly luciferase (FLuc) qHTS assay for identification of artifact compounds. (AID 1845220).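 For activity change, negative = inhibition: plate controls were DMSO vehicle for no effect and no enzyme for full effect.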 Note: nearly all actives have a fitted effect of over 60% in size. As to conditions: purified firefly luciferase, luminescence, 5 min; series mostly up to 54.1 µM. An outline of the steps: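 D-luciferin and ATP (10 uM each, final) in Tris acetate buffer pH 7.6 were incubated with compounds for 15 min at room temperature. The reaction was started with 10 nM Photinus pyralis luciferase and luminescence read after 5 min. Percent inhibition was fitted to a 4-parameter Hill equation.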

Phospholipid hydroperoxide glutathione peroxidase GPX4 (Homo sapiens), sequence (P36969 whole entry, looked up): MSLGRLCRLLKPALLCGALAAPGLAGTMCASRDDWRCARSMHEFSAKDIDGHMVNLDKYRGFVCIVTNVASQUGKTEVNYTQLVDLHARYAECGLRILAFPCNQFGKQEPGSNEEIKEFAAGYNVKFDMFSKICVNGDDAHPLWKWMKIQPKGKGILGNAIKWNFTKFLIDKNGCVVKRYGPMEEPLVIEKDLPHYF

`CC(C)[C@@](O)(c1ccc2cc(OC(F)F)c(OC(F)F)cc2c1)c1cn[nH]n1`: the Potency entry in assay [1], in assay [2], in assay [3] and in assay [4] was “inactive” each time.

For the compound `COc1cc(/C=C/c2ccccc2)c(C(=O)O)c(O)c1CC=C(C)C`, the Potency entry in assay [1], in assay [5] and in assay [4] was “inactive” throughout. The Potency in assay [3] is 13.2 µM (active).

With `CN(C)CCC[C@]1(c2ccc(F)cc2)OCc2cc(C#N)ccc21`, the Potency entry in assay [1], in assay [5], in assay [2], in assay [3] and in assay [4] was “inactive” throughout.

On to `C/C=C(\C)C(=O)O[C@H]1C=CC(=O)O[C@H]1/C=C/[C@H](O)[C@@H](C)O`, for which the Potency result in assay [1], in assay [5], in assay [2], in assay [3] and in assay [4] was “inactive” each time.

For `C[C@@H]1O[C@@H](OC2C(O[C@H]3[C@H](O[C@H]4CC[C@@]5(C)C(CC[C@]6(C)C5CC=C5C7CC(C)(C)CC(O)[C@]7(C)CC[C@]56C)C4(C)C)O[C@H](C(=O)O)[C@@H](O)[C@@H]3O)OC(CO)C(O)C2O)[C@H](O)[C@H](O)[C@H]1O` (some centres not stated), the Potency result in assay [1] was “inactive”. Besides, in assay [2], the activity change, negative = thiol reactive is 22.1% [at 11.5 µM] (inactive). Further, in assay [3], the activity, negative = inhibition was 0% [at 11.6 µM] (inactive). Also, the redox activity (% of DA3003) in assay [4] is 6.57% [at 11.5 µM] (inactive).

Regarding `CCCSc1nc(NC2CC2c2ccc(F)c(F)c2)c2nnn(C3CC(OCCO)C(O)C3O)c2n1` (configuration not stated), the Potency result in assay [1], in assay [5], in assay [2], in assay [3] and in assay [4] was “inactive” in each case.

In the case of `CC1(C)C2CC[C@]3(C)C(C(=O)C=C4[C@H]5C[C@@](C)(C(=O)O)CC[C@]5(C)CC[C@]43C)[C@@]2(C)CC[C@@H]1O` (some centres not stated), the Potency entry in assay [1], in assay [5], in assay [3] and in assay [4] was “inactive” each time.

On to `C=Cc1cc2oc(-c3ccc(O)c(F)c3)nc2cc1O`, for which the Potency entry in assay [3] and in assay [4] was “inactive” throughout.

For `CC1=C2CC(C)(C)CC2C(O)C2=C(C1)C(=O)OC2O` (configuration not stated), the Potency entry in assay [1], in assay [5], in assay [2], in assay [3] and in assay [4] was “inactive” in each case.

With `COCC1OC(n2cnc3c(=O)[nH]cnc32)C(O)C1O` (configuration not stated), the Potency result in assay [1], in assay [5], in assay [2], in assay [3] and in assay [4] was “inactive” each time.

Regarding `C=C1CCC2(OC1)OC1CC3C4CC=C5CC(O)CC(O[C@@H]6OC[C@H](OC(=O)C(O)C(C)CC)[C@H](O)[C@H]6O[C@@H]6O[C@@H](C)[C@H](O)[C@@H](O)[C@H]6O)C5(C)C4CCC3(C)C1C2C` (some centres not stated), the Potency entry in assay [1] is “inactive”. In addition, the activity change, negative = inhibition in assay [5] is 0.354% [at 11.6 µM] (inactive). In addition, the activity, negative = inhibition in assay [3] was 4.49% [at 11.6 µM] (inactive). Moreover, the redox activity (% of DA3003) in assay [4] was -3.18% [at 11.5 µM] (inactive).
